Results taken from PubChem BioAssay (Tox21).
Several values for one entry are separate records, joined by “and”; a condition that tells them apart may be missing. Identical values can stand only once. Records with an inconclusive call do not appear. A structure can be active in one record and inactive in another. Activity calls are given as the source filed them. Unless noted, calls come from the whole dose curve; as a rule, active = well fitted curve in the direction sought with a large enough effect in the repeat runs; inconclusive = weak or mixed curves; inactive = no such curve, though single readings can be large; an effect the other way counts as inactive or inconclusive.

Tests used:
[1] = qHTS assay to identify small molecule agonists of H2AX (AID 1224845; active = well fitted activation curve with a large enough effect in the signal ratio in the repeat runs, not every such curve was filed as active; the % refers to the signal ratio; note: potency is the fitted concentration of half-maximal effect)
How it was run: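 Wild-type CHO-K1 cells plated overnight, then exposed 3 hr at 37C to compounds at 15 concentrations (0.76% DMSO). Lysed, then HTRF anti-pH2AX(S139)-cryptate/anti-H2AX-d2 detection after 24 hr at room temperature; emissions 665 and 620 nm.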

[2] = qHTS RealTime-Glo MT Cell Viability Assay in HepG2 cells - 24 hour (AID 1224867); note: nearly all actives have a fitted effect of over 50% in size; note: potency is the fitted concentration of half-maximal effect
How it was run: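 qHTS, HepG2, 600 cells/well, RealTime-Glo (NanoLuc + prosubstrate) added with cells; 5 h preincubation; DMSO compound addition; 37 C; luminescence at 0/8/16/24/32/40 h.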

[3] = qHTS RealTime-Glo MT Cell Viability Assay in HEK293 cells - 32 hour (AID 1224868); note: nearly all actives have a fitted effect of over 50% in size; note: potency is the fitted concentration of half-maximal effect; for activity change, negative = cytotoxic: top concentration of the series differs between compounds
How it was run: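 Assay medium contained NanoLuc luciferase plus cell-permeant prosubstrate, added with HEK293 cells at 600 cells/well. After 5 h at 37 C/5% CO2 compounds were added; plates stayed at 37 C for 40 h with serial luminescence reads.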

[4] = A CellTox Green Cytotoxicity Assay to monitor cytotoxicity in HEK293 cells - 0 hour (AID 1224869); note: nearly all actives have a fitted effect of over 50% in size; note: potency is the fitted concentration of half-maximal effect
How it was run: (§1)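 Cells (HEK293, 600/well) and dye reagent are dispensed together. After 5 h at 37 C, 23 nL compound is pinned in. Plates stay at 37 C for 40 h with fluorescence read at 0h, 8h, 16h, 24h, 32h and 40h.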

[5] = qHTS RealTime-Glo MT Cell Viability Assay in HepG2 cells - 40 hour (AID 1224870); note: nearly all actives have a fitted effect of over 50% in size; note: potency is the fitted concentration of half-maximal effect
How it was run: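 HepG2 cells mixed with RealTime-Glo MT reagents (NanoLuc plus cell-permeant prosubstrate) were seeded at 600 cells/well, incubated 5 h at 37 C/5% CO2, then pinned with compounds in DMSO; nonlytic luminescence tracked viability during 40 h treatment.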

[6] = A CellTox Green Cytotoxicity Assay to monitor cytotoxicity in HEK293 cells - 40 hour (AID 1224871); note: nearly all actives have a fitted effect of over 45% in size; note: potency is the fitted concentration of half-maximal effect
How it was run: as §1

[7] = qHTS assay to identify small molecule agonists of the hypoxia (HIF-1) signaling pathway (AID 1224846; active = well fitted activation curve with a large enough effect in the signal ratio in the repeat runs, not every such curve was filed as active; the % refers to the signal ratio)
How it was run: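 Compounds from the Tox21 10K library, dissolved in DMSO, are tested for induction of a hypoxia response element–controlled beta-lactamase reporter in ME-180 cells. Exposure lasts 17 hrs at 37C after a 5 hr settling period, followed by CCF4-AM FRET substrate.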

[8] = qHTS assay to identify small molecule agonists of H2AX - cell viability counter screen (AID 1224847; calls by dose curve; note: nearly all actives have a fitted effect of over 30% in size; note: potency is the fitted concentration of half-maximal effect; for activity change, negative = cytotoxicity: top concentration of the series differs between compounds)
How it was run: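 Read-out: CellTiter-Glo luminescence, 30 min RT. Cells: wild-type CHO-K1, 1000/well, 10% FBS, plated overnight at 37C. Treatment: 15 concentrations, 3 hr, 37C, 0.76% DMSO.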

[9] = qHTS assay to identify small molecule agonists of the estrogen related receptor (ERR) signaling pathway from Tox21 library (AID 1224849; calls by dose curve; note: nearly all actives have a fitted effect of over 15% in size); conditions: ERR reporter cell line, ONE-Glo luciferase, 18 h
How it was run: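 Cells carrying the ERR reporter were plated and allowed to settle for 6 h, exposed to library compounds for 18 h at 37 C, then lysed with ONE-Glo and luminescence measured.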

[10] = qHTS assay to identify small molecule antagonists of the estrogen related receptor (ERR) signaling pathway from Tox21 library (AID 1224848); note: nearly all actives have a fitted effect of over 50% in size; note: potency is the fitted concentration of half-maximal effect
How it was run: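 First, 2,000 ERR cells per well were plated and held 6 h at 37 C/5% CO2. Next, compounds in DMSO were pinned in and left 18 h at 37 C. Finally, ONE-Glo was added and luminescence read after 30 min at room temperature.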

[11] = at 92.4 µM (top of the series) unless noted
% is set by controls: 0 for no effect and ±100 for the full control effect.

CCCCNc1c(C(=O)OCC)c(C)nc2c1cnn2CC
inactive: Potency [1] | Potency [2] | Potency [4] | Potency [5] | Potency [6]
active: Potency [3] 21.3 µM

Oc1cc2ccccc2cc1O
inactive: outcome [7] | Potency [8] | Potency [2] | Potency [4] | Potency [5]

CCCCCCC(C)OC(=O)COc1nc(F)c(Cl)c(N)c1Cl (configuration not stated)
inactive: outcome [7] | activity change, positive = activation [9, 11] -16.7% | Potency [2] | Potency [3] | Potency [4] | Potency [5]
active: Potency [8] 113 µM

CC(C)N=C(N)/N=C(\N)Nc1ccc(Cl)cc1
inactive: Potency [1] | activity change, positive = activation [9, 11] -24.8% [at 42.5 µM] | Potency [2] | Potency [4] | Potency [6]
active: Potency [3] 26.8 µM

COCC(=O)O[C@]1(CCN(C)CCCc2nc3ccccc3[nH]2)CCc2cc(F)ccc2[C@@H]1C(C)C
active: Potency [1] 49.2 µM | Potency [2] 13.4 µM | Potency [3] 6.74 µM | Potency [5] 10.7 µM | Potency [6] 19 µM
inactive: Potency [4]

O=C(c1ccccc1)c1cc(Cl)ccc1O
inactive: outcome [7] | Potency [10] | activity change, positive = activation [9, 11] -10.3% | Potency [2] | Potency [4] | Potency [5]

CC1=C(/C=C/C(C)=C/C=C/C(C)=C\C=O)C(C)(C)CCC1
active: Potency [8] 107 µM
inactive: outcome [7] | Potency [2] | Potency [4] | Potency [5]

Cc1ccc(N)cc1O
inactive: outcome [7] | Potency [2] | Potency [4] | Potency [5] | Potency [6]
active: Potency [8] 101 µM

CCCCCCCCCCOCC(O)CN (configuration not stated)
active: Potency [8] 55.2 µM | Potency [2] 15.1 µM | Potency [3] 23.9 µM | Potency [5] 15.1 µM | Potency [6] 26.8 µM
inactive: outcome [7] | activity change, positive = activation [9, 11] -64% [at 42.5 µM] | Potency [4]

CCOC(=O)N1CCC(=C2c3ccc(Cl)cc3CCc3cccnc32)CC1
inactive: activity change, positive = activation ([9]; at 42.5 µM (top of the series)) -46% | activity change, positive = activation ([9]; at 92.4 µM (top of the series)) -60.8% | Potency [4]
active: Potency [8] 61.9 µM | Potency [10] 30.6 µM and 26.6 µM | Potency [3] 15.5 µM and 16.9 µM | Potency [6] 43.6 µM

COC(=O)CC(C)CCC=C(C)C (configuration not stated)
inactive: outcome [7] | Potency [8] | Potency [10] | activity change, positive = activation [9, 11] 1.82% | Potency [2] | Potency [3] | Potency [4] | Potency [5] | Potency [6]

C=CC(=O)OCCC#N
active: activity change, positive = activation [9, 11] 47%
inactive: outcome [7] | Potency [10] | Potency [2] | Potency [4] | Potency [5]

CCOC(=O)[C@@](C)(N)Cc1ccc(O)c(O)c1
inactive: Potency [8] | Potency [10] | activity change, positive = activation [9, 11] -0.831% [at 42.5 µM] | Potency [2] | Potency [3] | Potency [4] | Potency [5]

S=P(N1CC1)(N1CC1)N1CC1
inactive: Potency [8] | activity change, positive = activation [9, 11] -21.7% | Potency [2] | Potency [4] | Potency [5] | Potency [6]

CCN(CC)c1ccc(N)cc1
inactive: activity change, positive = activation [9, 11] -77.3% | Potency [4]
active: Potency [8] 51.9 µM | Potency [10] 2.5 µM | Potency [3] 22.5 µM

CCCCOc1ccc(C(=O)CCN2CCCCC2)cc1
active: Potency [2] 21.3 µM | Potency [3] 16.9 µM | Potency [5] 6.74 µM | Potency [6] 19 µM
inactive: Potency [8] | Potency [4]

CCCCCCOc1cc(C)c(O)c(C)c1C
inactive: activity change, positive = activation [9, 11] -42.5% | Potency [4]
active: Potency [8] 102 µM | Potency [10] 61.9 µM | Potency [3] 15.7 µM | Potency [6] 44.2 µM

CN(C)CCCN1c2ccccc2CCc2ccccc21
43.6 µM (active) and inactive: Potency [6]
inactive: Potency [8] | Potency [2] | Potency [3] | Potency [4] | Potency [5]

C=C1C(C)(C)[C@@]2(Cl)C(Cl)[C@]1(Cl)C(Cl)(Cl)C2(Cl)Cl (some centres not stated)
inactive: activity change, positive = activation [9, 11] -68% | Potency [4] | Potency [5]
active: Potency [8] 111 µM | Potency [10] 60 µM

c1cc(OCC2CO2)cc(OCC2CO2)c1 (configuration not stated)
inactive: Potency [8] | Potency [2] | Potency [4] | Potency [6]
active: Potency [3] 17.2 µM

CN(C)CCOC(c1ccccc1)c1ccccc1 (tested in a mixture with another compound)
inactive: Potency [8] | Potency [2] | Potency [4] | Potency [5]

CC(C)c1cccc(C(C)C)c1N1C(=O)c2ccc(O)cc2C1=O
inactive: Potency [4]
active: Potency [8] 80 µM | Potency [2] 49 µM | Potency [5] 43.6 µM | Potency [6] 49 µM

O=C1NCN(c2ccccc2)C12CCN(CCCC(c1ccc(F)cc1)c1ccc(F)cc1)CC2
inactive: activity change, positive = activation [9, 11] -32.9% [at 42.5 µM] | Potency [4]
active: Potency [8] 49.2 µM | Potency [10] 21.1 µM | Potency [2] 6.74 µM | Potency [5] 6.74 µM | Potency [6] 23.9 µM

CC(=O)Nc1ccc(O)cc1
inactive: Potency [8] | Potency [2] | Potency [4] | Potency [5] | Potency [6]

CC=O
active: Potency [8] 14.9 µM | Potency [2] 51.3 µM | Potency [3] 0.575 µM | Potency [5] 32.3 µM | Potency [6] 51.3 µM
inactive: Potency [4]

C=CCCCCCCC=C
inactive: Potency [8] | Potency [2] | Potency [3] | Potency [4] | Potency [5] | Potency [6]

N[C@@H](CSSC[C@H](N)C(=O)O)C(=O)O
inactive: activity change, negative = cytotoxicity [8] -5.28% [at 0.582 µM] | activity, negative = inhibition [10] -3.98% [at 0.349 µM] | activity change, positive = activation [9, 11] -3.33% [at 0.349 µM] | activity change, negative = cytotoxicity [2] -0.491% [at 0.29 µM] | activity change, negative = cytotoxic [3] 5.6% [at 0.29 µM] | cytotoxicity [4] -2.52% [at 0.29 µM] | activity change, negative = cytotoxic [5] -2.12% [at 0.29 µM] | cytotoxicity increase [6] 3.14% [at 0.29 µM]

COc1ccc(-n2nc(CCC(=O)N(C)O)cc2-c2ccc(Cl)cc2)cc1
inactive: Potency [8] | Potency [2] | Potency [4]

CCN(CC)CCOC(=O)C1(C2CCCCC2)CCCCC1
active: Potency [8] 49.2 µM | Potency [6] 23.9 µM
inactive: Potency [2] | Potency [4] | Potency [5]

CCN=c1cc2oc3cc(NCC)c(C)cc3c(-c3ccccc3C(=O)OCC)c-2cc1C
inactive: activity change, positive = activation [9, 11] -79.8% and -73.2%
active: Potency [8] 7.1 µM and 31.8 µM | Potency [10] 108 nM and 122 nM | Potency [2] 43.5 µM and 24.5 µM | Potency [3] 1.09 µM and 1.38 µM | Potency [4] 6.89 µM and 6.92 µM | Potency [5] 43.5 µM and 21.9 µM | Potency [6] 7.73 µM and 12.3 µM

CC(C)(C)CC(C)(C)c1ccccc1O
inactive: activity change, positive = activation [9, 11] 1.59% | Potency [2] | Potency [4] | Potency [5]
active: Potency [8] 90.3 µM | Potency [6] 39.1 µM

O=C(O)CCn1c2c(c3ccccc31)C[C@H](NS(=O)(=O)c1ccc(F)cc1)CC2
inactive: Potency [8] | Potency [2] | Potency [3] | Potency [4] | Potency [5]

Cc1oc(-c2ccccc2)nc1CCOc1ccc(C[C@H](Nc2ccccc2C(=O)c2ccccc2)C(=O)O)cc1
active: Potency [8] 80 µM
inactive: Potency [10] | activity change, positive = activation [9, 11] -13.2% | Potency [2] | Potency [3] | Potency [4] | Potency [5] | Potency [6]

CCCOc1sc(C(=O)N2CCC(c3cc(CN)ccc3F)CC2)c(C)c1Br
active: Potency [8] 46.3 µM | Potency [10] 49.9 µM | Potency [2] 22.5 µM | Potency [3] 22.5 µM | Potency [5] 28.3 µM | Potency [6] 31.8 µM
inactive: activity change, positive = activation [9, 11] -71.6% | Potency [4]

O=Nc1ccc(NO)cc1
inactive: Potency [8] | Potency [10] | Potency [2] | Potency [4] | Potency [5] | Potency [6]

CN1CCN(C2Cc3ccccc3Sc3ccc(Cl)cc32)CC1 (configuration not stated)
active: Potency [10] 26.6 µM | Potency [2] 23.9 µM | Potency [6] 21.3 µM
inactive: Potency [8] | activity change, positive = activation [9, 11] -28.3% [at 42.5 µM] | Potency [4]

COc1cc(C(C)C)c2c(c1)S(=O)(=O)N(COc1cc(=O)n3cccc(OCCN4CCCCC4)c3n1)C2=O
inactive: activity change, negative = cytotoxicity [2] -8.66% [at 15.8 µM] | cytotoxicity [4] -2.82% [at 15.8 µM]
active: Potency [8] 24 µM
